{"source": "PubChem BioAssay (NCATS)", "note": "Records with an inconclusive call do not appear. A number with no mark means an inactive call. Activity calls are given as the source filed them. The call rests on the fitted dose curve; in most records, active means well fitted cell-killing curve with a large enough effect; inconclusive means small, poorly fitted or top-dose-only effect, or effect the other way; inactive means flat fitted curve, though single readings scatter. On the % scale 0 is the no-effect control and ±100 the full control effect; potency means the concentration at half of the fitted maximal effect.", "data": [{"experiment": "qHTS of pediatric cancer cell lines to identify multiple opportunities for drug repurposing: Confirmatory screen for Rh18 cells (AID 1347125); further: nearly all actives have a fitted effect of over 55% in size", "details": "Rh18 rhabdomyosarcoma cells, viability; series mostly up to 45.9 µM; activity change, negative = cytotoxic: at the top concentration", "text": "Drug repurposing or repositioning has been offered as a strategy for drug development in oncology programs. This approach has special potential for childhood cancers and other rare or orphan diseases, where the expected return on new drug development has been a disincentive to pharmaceuticals.\nIn this project we exploit the poly-pharmacology of drugs to discover new indications via phenotypic screening of a panel of 19 well-characterized cell lines derived from solid tumors seen in children and adolescents. The goal is to identify approved drugs with previously unrecognized anticancer properties that has the potential to reveal new mechanisms and biological processes involved in carcinogenesis or drug resistance. We employed a titration-based paradigm (quantitative high-throughput screening or qHTS), where all compounds were tested at multiple concentrations for their effect on cell viability. Concentration-response curves (CRCs) were derived directly from the primary screen, and both potency and efficacy values were used to identify compounds with robust bioactivity profiles. We screened the NIH Chemical Genomics Center (NCGC) Pharmaceutical Collection (NPC) and Mechanism Interrogation Plate (MIPE) small molecule collections of approved and investigational compounds against these cell lines; and measured metabolically active cells after 48 hours of compound treatment as a proxy for cell viability.\nAssay Submitter: Nathalia J. Martinez, National Center for Advancing Translational Sciences, National Institutes of Health, Rockville, MD, USA; email: natalia.martinez@nih.gov\n[1] Shen, M et al. Quantitative high-throughput phenotypic screening of pediatric cancer cell lines identifies multiple opportunities for drug repurposing. Oncotarget 2017 Dec 19;9(4):4758-4772. PMID 29435139.\nThe cells were obtained from University of North Carolina (UNC), Pediatric Preclinical Testing Program (PPT), and Coriell Institute (CI).\nqHTS cell viability assay:\nCells were assayed in growth media at a density of 500-1,000 cells/well. Five microliters of cells were dispensed into 1,536-well, white, solid-bottom, TC-treated plates (Greiner Bio One) using a multidrop dispenser and incubated at 37 degrees C, 5% CO2, under a humidified atmosphere for 5 hours. Twenty-three nanoliters of compounds and controls (neutral control DMSO or positive control bortezomib at final concentration of 2.3 µM) were subsequently transferred by Kalypsys pintool. For primary screens, the MIPE collection was tested at 11-point dilutions (final concentrations range from 0.78 nM to 46 µM) and the NPC collection at 8-point dilutions (final concentrations range from 0.59 nM to 46 µM). Compounds tested in follow-up screens were assayed at 11-point dilutions. Cells were incubated for 48 hours, followed by addition of 3 µL of CellTiter-Glo (Promega). After a 15 min incubation at room temperature, samples were analyzed for luminescence intensity using a ViewLux High-throughput CCD imager equipped with clear filters.", "units": {"activity change, negative = cytotoxic": "%"}, "values": [{"smiles": "CCN(CCO)CCCC(C)Nc1ccnc2cc(Cl)ccc12", "note": "(stereo unspecified)", "activity change, negative = cytotoxic": -0.427}, {"smiles": "O=C1c2c(O)cc(O)cc2OC(c2ccc(O)c(O)c2)C1O", "note": "(stereo unspecified)", "activity change, negative = cytotoxic": -2.7}, {"smiles": "Cc1nc(Nc2ncc(C(=O)Nc3c(C)cccc3Cl)s2)cc(N2CCN(CCO)CC2)n1", "Potency": "0.208 µM (active)"}, {"smiles": "CCN(CC)CCOc1ccc(Nc2ncc3cc(-c4c(Cl)cccc4Cl)c(=O)n(C)c3n2)cc1", "Potency": "14.7 µM (active)"}, {"smiles": "CN(C)c1ccc2nc3ccc(=[N+](C)C)cc-3sc2c1", "Potency": "6.57 µM (active)"}, {"smiles": "Nc1nc(OCc2ccccc2)c2[nH]cnc2n1", "activity change, negative = cytotoxic": -22.9}, {"smiles": "CCOc1cc(CC(=O)N[C@@H](CC(C)C)c2ccccc2N2CCCCC2)ccc1C(=O)O", "activity change, negative = cytotoxic": 7.23}, {"smiles": "COc1cc(C(C)=O)ccc1OCCCN1CCC(c2noc3cc(F)ccc23)CC1", "activity change, negative = cytotoxic": -18.1}, {"smiles": "C[C@]12CCC(=O)C=C1CC[C@@H]1[C@H]2[C@@H](O)C[C@@]2(C)[C@H]1CC[C@]2(O)C(=O)CO", "activity change, negative = cytotoxic": -10}, {"smiles": "CC[C@]1(O)C[C@H]2CN(CCc3c([nH]c4ccccc34)[C@@](C(=O)OC)(c3cc4c(cc3OC)N(C=O)[C@H]3[C@@](O)(C(=O)OC)[C@H](OC(C)=O)[C@]5(CC)C=CCN6CC[C@]43[C@@H]65)C2)C1", "activity change, negative = cytotoxic": -20.4}, {"smiles": "CN(C)c1ccc(O)c2c1C[C@H]1C[C@H]3[C@H](N(C)C)C(=O)C(C(N)=O)=C(O)[C@@]3(O)C(=O)C1=C2O", "activity change, negative = cytotoxic": -6.36}, {"smiles": "CCCOc1ccc2nc(NC(=O)OC)[nH]c2c1", "activity change, negative = cytotoxic": 0.882}, {"smiles": "Cc1ccc(NC(=O)c2ccc(CN3CCN(C)CC3)cc2)cc1Nc1nccc(-c2cccnc2)n1", "activity change, negative = cytotoxic": -10.5}, {"smiles": "CCCCc1ccc2nc(NC(=O)OC)[nH]c2c1", "Potency": "8.27 µM (active)"}, {"smiles": "Nc1nc(Cl)nc2c1ncn2[C@H]1C[C@H](O)[C@@H](CO)O1", "activity change, negative = cytotoxic": -12.2}, {"smiles": "CC(C)C[C@H](NC(=O)[C@H](Cc1ccccc1)NC(=O)c1cnccn1)B(O)O", "Potency": "0.0465 µM (active)"}, {"smiles": "O=C(NCC1CCCCN1)c1cc(OCC(F)(F)F)ccc1OCC(F)(F)F", "note": "(stereo unspecified)", "activity change, negative = cytotoxic": 3.94}, {"smiles": "CC(S)C(=O)NCC(=O)O", "note": "(stereo unspecified)", "activity change, negative = cytotoxic": -3.58}, {"smiles": "CC1(C)C(=O)N(CCN2CCC(C(=O)c3ccc(F)cc3)CC2)c2ccccc21", "activity change, negative = cytotoxic": -11.4}, {"smiles": "Clc1ccc(C(Cn2ccnc2)OCc2ccsc2Cl)c(Cl)c1", "note": "(stereo unspecified)", "Potency": "14.7 µM (active)"}, {"smiles": "Oc1ccc(-c2nc(-c3ccc(F)cc3)c(-c3ccncc3)[nH]2)cc1", "Potency": "23.3 µM (active)"}, {"smiles": "CS(=O)(=O)OCCCCOS(C)(=O)=O", "activity change, negative = cytotoxic": -7.11}, {"smiles": "Nc1ncn([C@H]2C[C@H](O)[C@@H](CO)O2)c(=O)n1", "activity change, negative = cytotoxic": 3.16}, {"smiles": "O=C(CCc1ccc(O)cc1)c1c(O)cc(O)cc1O", "activity change, negative = cytotoxic": -11}, {"smiles": "C=C(c1ccc(C(=O)O)cc1)c1cc2c(cc1C)C(C)(C)CCC2(C)C", "activity change, negative = cytotoxic": 4.97}, {"smiles": "Clc1ccc(C(Cn2ccnc2)OCc2ccc(Sc3ccccc3)cc2)c(Cl)c1", "note": "(stereo unspecified)", "activity change, negative = cytotoxic": -27.6}]}]}
